Assay outcomes: PubChem BioAssay, National Center for Advancing Translational Sciences (NCATS)
Only some compounds are listed: those with a hit (about 19% of all), similar ones and a draw of the others.
TDP1 cell noCPT: qHTS for Inhibitors of human tyrosyl-DNA phosphodiesterase 1 (TDP1): qHTS in cells in absence of CPT. actives 15% (n = 420,000). AID 686978, 2013. Potency, µM (doses to about 46.2 µM), for the others: top-dose activity change, negative = growth inhibition, hits mostly inhibitors. DT40 Tdp1-/- hTDP1 cells, no CPT, ATP luminescence, 48 h; further: potency means the concentration at half of the fitted maximal effect; nearly all actives have a fitted effect of over 55% in size
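Cells were dispensed at 400 per well, compounds added by pin tool, plates incubated ≥48 hr at 37 °C, then CellTiter-Glo added for 30 min at room temperature before luminescence reading. Line: DT40 Tdp1-/- complemented with hTDP1; camptothecin omitted.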
TDP1 cell CPT: qHTS for Inhibitors of human tyrosyl-DNA phosphodiesterase 1 (TDP1): qHTS in cells in presence of CPT; Potency, µM (doses to about 46.2 µM), for inactives: at the highest dose activity change, negative = growth inhibition, most hits filed as inhibitors; actives 12% (n = 420,000); chicken DT40 Tdp1-/-;hTDP1 cells + 20 nM CPT, ATP luminescence, 48 h; AID 686979, 2013; further: potency means the concentration at half of the fitted maximal effect; nearly all actives have a fitted effect of over 55% in size
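Cell growth measured by CellTiter-Glo luminescence after a minimum 48 h, 37 C compound exposure with 20 nM CPT in Tdp1-knockout DT40 cells stably expressing hTDP1, seeded 400/well; qHTS titration format.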
IL1B secr inh: qHTS for Inhibitors of Inflammasome Signaling: IL-1-beta AlphaLISA Primary Screen. THP-1 LPS/ATP IL-1B secretion, AlphaLISA, 16 h; stronger effect = lower value. activity change, % at 57.5 µM. actives 4.7% (n = 360,000). AID 743279, 2014; in the data active means activity change below about -50%; inconclusive means mostly about -30% to -49%
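THP-1 cells pretreated 1 hr with compounds (up to 57.5 uM final), then stimulated with LPS (250 ng/mL final) plus ATP (1.25 mM final); secreted IL-1B measured by AlphaLISA after 16 hr, decreased signal indicating inhibition.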
HT1080NT lethal: qHTS for induction of synthetic lethality in tumor cells producing 2HG: qHTS for the HT-1080-NT fibrosarcoma cell line; HT-1080-NT fibrosarcoma viability, CellTiter-Glo ATP luminescence, 48 h; Potency, µM (titrated, usually from 46.1 µM), without a hit: top-dose activity, negative = less viability, most hits filed as cytotoxic; actives 1.6% (n = 360,000);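 further: NT is the 2HG producing partner of a matched IDH1 knockdown line; potency means the concentration at half of the fitted maximal effect; 0% = DMSO-treated cells and -100% = media-only wells without cells; nearly all actives have a fitted effect of over 55% in size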
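Fibrosarcoma NT cells, 750 per well in 5% FBS RPMI, were exposed to compound for 48 hours. Viability: CellTiter-Glo luminescence.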
HT1080 IDH1KD tx: qHTS for induction of synthetic lethality in tumor cells producing 2HG: qHTS for the HT-1080-IDH1KD cell line; AID 686971, 2013; HT-1080 IDH1 knockdown viability, ATP luminescence, 48 h; Potency, µM (doses to about 46.1 µM), without a hit: at the top dose activity, negative = toxicity, actives largely listed as cytotoxic; actives 2% (n = 360,000);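 further: potency means the concentration at half of the fitted maximal effect; 0% = DMSO wells and -100% = cell-free medium wells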
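% activity derives from luminescence (CellTiter-Glo), normalised to DMSO and no-cell wells. HT-1080-IDH1KD cells, 750/well, had 48 h compound exposure at 37 °C.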
Active calls of the source: *; i = inactive; ? = inconclusive; · = not tested or not shown; [ ] = remark or other dose. Unless noted, the call rests on the fitted dose curve; in most records, active means well fitted curve in the direction sought with a large enough effect; inconclusive means small, poorly fitted or top-dose-only effect, or another doubt; inactive means no such curve, though single readings can be large; an effect the other way counts as inactive or inconclusive. Unless noted, on the % scale 0 is the no-effect control and ±100 the full control effect.

SMILES | TDP1 cell noCPT | TDP1 cell CPT | IL1B secr inh | HT1080NT lethal | HT1080 IDH1KD tx
CC(C)(C)n1nnnc1C(c1ccccc1)N1CCN(c2ccc(C(F)(F)F)cn2)CC1 (configuration not stated) | ? | ? | -17 | -9% | -7%
COc1cc(Nc2nc3ccccc3n3nnnc23)cc(OC)c1OC | 9.2µM* | 8.2µM* | -1 | 14% | 1%
COc1ccc(-c2c(C#N)c(N)nc3c2c(=O)n(C)c(=O)n3C)cc1 | 13µM* | ? | 13 | -4% | 4%
CCc1ccc(C(=O)CSc2nc3ccccc3c(=O)[nH]2)cc1 | 1.6µM* | 1.5µM* | 51 | 1% | 1%
CC(=O)Nc1ccccc1OC(C)C(=O)NC(C)c1ccc(F)cc1 (configuration not stated) | ? | 9% | 19 | 11% | 6%
CC(C)(C)C(=O)Nc1nc2c(s1)CN(Cc1ccccc1)CC2 | 18µM* | ? | -12 | -6% | 12%
CC(=O)Nc1cccc(C(=O)NCc2ccc3c(c2)CCN3C(C)=O)c1 | -13% | -9% | · | · | ·
Nc1ccn(Cc2ccc(F)cc2)n1 | 4% | -1% | 22 | 10% | 9%
COc1ccc(S(=O)(=O)N2CCN(C(=O)c3cccs3)CC2)cc1 | -17% | -13% | -12 | 3% | 8%
CCSc1nnc(NC(=O)C2CCN(C(=O)c3ccc(F)cc3)CC2)s1 | -5% | -28% | 12 | 4% | -1%
COc1cc(OC)cc(C(=O)Nc2cc(-c3nc4ccccc4s3)ccc2OC)c1 | -3% | 0% | · | · | ·
Cc1ccc(C)c(CN2C[C@H](Sc3ccccn3)C[C@H]2C(=O)Nc2ccc3sc(C)nc3c2)c1 | -10% | 0%[9.04 µM] | · | · | ·
N/C(=N\OC(=O)/C=C/c1ccccc1)c1ccncc1 | 8% | -18% | -50* | 6% | 4%
Cc1ccc(/C=C2\SC(=S)N(CCCC(=O)Nc3cccnc3)C2=O)cc1 | ? | ? | ? | 5% | 9%
CCOC(=O)C1=C(C)N=c2s/c(=C\c3cc(OC)c(OC)c(OC)c3)c(=O)n2C1/C=C/c1ccccc1 (configuration not stated) | ? | -3% | 2 | -3% | -2%
COc1ccccc1NC(=O)NC1(C(=O)N2CCC(O)CC2)CCCCC1 | -12% | 5% | 10 | 3% | 2%
O=C(Nc1ccc2oc(-c3ccccc3Cl)nc2c1)c1cncc(Br)c1 | 12µM* | 7.3µM* | -24 | ? | -9%
CCOC(=O)C1=C(Nc2ccccc2)CC(C)(O)C(C(=O)OCC)C1c1ccc(Br)cc1 (configuration not stated) | 16µM* | ? | -27 | -1% | -11%
CC(NC(=O)Cn1ncc2c3ccccc3n(Cc3ccc(F)cc3)c2c1=O)c1ccccc1 (configuration not stated) | 10µM* | ? | · | · | ·
COc1ccc(CNC(=O)CNC(c2ccccc2)c2ccccc2)cc1OC | 7.3µM* | -5% | -12 | -6% | -2%
COc1ccc2nc3cc(Cl)ccc3c(Nc3ccc(O)c(CN4CCN(C)CC4)c3)c2c1 | 1.5µM* | 1.8µM* | -114* | ? | 16µM*
O=C(Cn1nnc(-c2cc(C(F)(F)F)cc(C(F)(F)F)c2)n1)NNC(=S)Nc1ccc(Cl)cc1 | ? | 4% | -12 | 6% | 3%
CCOc1ccc(Cl)cc1-c1cc(C(=O)NCCc2ccncc2)[nH]n1 | -104% | -103% | -6 | 0% | -18%
CC1(C)CC2(CC(c3cccs3)c3cc(Cl)c(O)cc3O2)NC(=S)N1 (configuration not stated) | 7.3µM* | 8.2µM* | 17 | -4% | -22%
CCCCCCCCN1C(=O)[C@H](CC(=O)NCc2cccc(C(F)(F)F)c2)C[C@@]2(C(=O)OCC)CCC=C12 | 13µM* | ? | -23 | ? | ?
SMILES | TDP1 cell noCPT | TDP1 cell CPT | IL1B secr inh | HT1080NT lethal | HT1080 IDH1KD tx
CCc1cccc(C)c1NC(=S)NCCc1c(C)[nH]c2ccc(C)cc12 | 21µM* | 10µM* | 53 | -12% | -20%
O=C(Nc1cccnc1Cl)c1noc2c1CCc1ccccc1-2 | -7% | 2% | -14 | 17% | 18%
CCOc1ccccc1C(=O)Nc1cccc(-c2nc3ccccc3s2)c1 | 5.2µM* | 6.5µM* | · | · | ·
O=C1CSC(c2ccccc2[N+](=O)[O-])N1CCc1ccccc1 (configuration not stated) | -9% | ? | 14 | 2% | 1%
CCCC(c1nnnn1Cc1ccc(OC)cc1)N1CCC(C(N)=O)CC1 (configuration not stated) | 4% | -4% | -9 | 11% | 7%
CCCc1c(-c2ccc(F)cc2)ncn1Cc1ccccc1OC | 2.1µM* | 1.6µM* | -5 | ? | ?
CN(C(=O)Cn1cnc([N+](=O)[O-])n1)C1CCCCC1 | -4% | 1% | 5 | 21% | 16%
N=c1sccn1CC(=O)NC(c1ccccc1)c1ccccc1 | ? | ? | -52* | -1% | -23%
CC(C)c1c(C(=O)N2CCCCC2c2cccnc2)cnn1-c1nccc(-c2cccs2)n1 (configuration not stated) | ? | -11%[9.04 µM] | · | · | ·
CCOc1ccc(C(=O)c2ccc(OC)c(O)c2O)cc1 | ? | 21µM* | · | · | ·
CC(C)(C)c1ccccc1NC(=S)NC1CCCCC1 | 18µM* | ? | 2 | 11% | -1%
O=C(CCCCCN1C(=O)c2ccccc2C1=O)Nc1ccc(C(=O)O)cc1 | -1% | 13% | 26 | 10% | 11%
CCOCCCNC(=O)C(c1ccc(OC)cc1)N(Cc1cccs1)C(=O)c1ccccn1 (configuration not stated) | ? | -1% | 12 | 11% | 1%
